Assay outcomes: PubChem BioAssay, several laboratories
Mtb bLac sens = beta-lactam sensitization of Mtb H37Rv. M. tuberculosis H37Rv growth with meropenem, percent inhibition. inhibition, % at 25 µM. 0.27% of 330,000 active; call rule not given here;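 further: growth measured after seven days incubation then overnight dye step; 0% = bacteria only wells and 100% = bacteria with antibiotic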
Mtb UGM inh = inhibitors of M. tuberculosis UDP-galactopyranose mutase. P9WIQ1. purified UGM, fluorescence polarization probe displacement. inhibition, % at 10 µM. 0.06% of 320,000 active; in the data active means inhibition above about 10%, passing the limit was not always enough; inconclusive means no clear call, values can overlap the other calls
Target sequence (P9WIQ1 whole entry, looked up): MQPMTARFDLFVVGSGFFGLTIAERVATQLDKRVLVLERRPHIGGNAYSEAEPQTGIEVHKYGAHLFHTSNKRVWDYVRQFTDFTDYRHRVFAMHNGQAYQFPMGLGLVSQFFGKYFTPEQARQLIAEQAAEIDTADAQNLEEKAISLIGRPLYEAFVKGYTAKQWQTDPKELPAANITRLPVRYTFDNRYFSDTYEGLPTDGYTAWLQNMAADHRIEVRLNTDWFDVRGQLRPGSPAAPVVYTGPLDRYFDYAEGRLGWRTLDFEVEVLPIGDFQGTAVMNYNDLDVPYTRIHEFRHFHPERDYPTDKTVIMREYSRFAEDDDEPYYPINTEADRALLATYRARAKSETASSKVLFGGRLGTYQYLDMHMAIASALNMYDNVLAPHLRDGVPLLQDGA
Rv3671c protease = inhibitors of M. tuberculosis serine protease Rv3671c. P9WHR9. inhibition, % at 5.96 µM. 0.048% of 320,000 active; in the data active means inhibition above about 38%;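 further: extracellular domain of Rv3671c used as enzyme; 0% = enzyme with DMSO and 100% = no enzyme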
RecA intein inh = blocks M. tuberculosis RecA intein splicing; cell-free RecA intein splicing, fluorescence; inhibition, % (no concentration beside the values); 0.75% of 290,000 active; AID 2221; in the data active means inhibition above about 30%; inconclusive means no clear call, values can overlap the other calls;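 further: 0% = vehicle wells and 100% = reference inhibitor control wells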
GDH-TPI counter = inhibits GDH-TPI coupling enzymes, artifact for Mtb FBA screen. AID 588335. inhibition, % at 4.8 µM. GDH-TPI coupled enzyme counterscreen, NADH absorbance. 1.2% of 360,000 active; in the data active means inhibition above about 30%;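 further: 0% = DMSO wells and 100% = wells lacking the enzyme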
FBA Mtb inh = inhibits M. tuberculosis FBA enzyme; P9WQA3; purified M. tuberculosis FBA, fluorescence read-out; inhibition, % at 1 µM; 2.3% of 360,000 active; in the data active means inhibition above about 27%;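 further: 0% = vehicle and 100% = reference inhibitor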
An asterisk follows results filed as active; i = inactive; ? = inconclusive; . = not tested or not shown; + = active, no number. Sampled rows, rich in hits. Any-hit rate of the full collection: about 4%.

SMILES	Mtb bLac sens	Mtb UGM inh	Rv3671c protease	RecA intein inh	GDH-TPI counter	FBA Mtb inh
CCOC(=O)c1cnc2ccc(Br)cc2c1NCCO	11.4	-1.6	-6.0	-0.1	0.9	-4.2
O=C(O)CNC(=O)c1ccc(NC(=O)/C(=C/c2ccccc2)NC(=O)c2ccccc2)cc1	-0.8	1.9	-1.8	-2.6	5.0	1.1
COc1ccc(/C=N/NS(=O)(=O)c2ccc(F)cc2)cc1CN1CCSCC1	?	-0.5	4.5	.	16.1	3.7
C=CCN(c1ccccc1)S(=O)(=O)c1cccc(C(=O)Nc2ccc(N3CCOCC3)cc2)c1	.	.	.	.	1.1	0.9
CC(C)CNC(=O)/C(C#N)=C1\N=C(NC(=O)c2ccco2)c2ccccc21	12.7	0.4	8.3	1.1	29.3	-2.2
CNc1ccccc1C(=O)OCC(C)=O	0.4	3.7	-9.4	-4.3	6.9	62.5*
CCC1(C)NC(=O)N(CC(=O)NCC(=O)Nc2c(C)cc(C)cc2C)C1=O (stereo unspecified)	-1.8	4.1	-6.3	.	7.6	6.1
O=Cc1s/c(=N\S(=O)(=O)c2ccccc2)n(CCCCl)c1Cl	.	.	.	94.6*	-4.6	-2.0
COc1cccc2sc(Nc3nc(-c4ccncc4)cs3)nc12	34.9	-0.9	1.8	-3.0	37.8*	-0.9
O=C(Nc1ccc(Cl)c(S(=O)(=O)N2CCOCC2)c1)c1ccncc1	7.0	3.9	-1.4	.	11.9	2.7
COC(=O)Cc1cc(=O)n(-c2ccccc2)[nH]1	-0.2	0.1	-31.6	50.0*	2.5	2.4
Cc1cccc(NS(=O)(=O)c2ccc(C)c(C(=O)NCc3ccccn3)c2)c1	.	.	.	.	3.5	-2.6
CC(C)Nc1ccc(Nc2ccnc3cc4ccccc4cc23)cc1	94.3	1.1	13.4	3.0	-1.3	-1.5
CC(C)Cc1nc(C#N)c(N2CCC(C(N)=O)CC2)o1	0.9	0.0	0.6	-1.8	-1.5	-2.6
CCN(C(=O)COC(=O)c1ccccc1NCCO)c1cccc2ccccc12	-6.3	.	7.5	-2.8	4.1	113.6*
Cc1ccc(/C=C(\C#N)C(=O)NC(C)C)o1	-7.0	1.4	7.0	-1.8	64.6*	1.2
CC(=O)Nc1ccc(C=NNc2ccc(S(=O)(=O)Nc3ccccc3C(=O)O)cc2[N+](=O)[O-])cc1	5.0	0.9	26.1	.	48.5*	-2.0
COc1ccc(-n2ccc(=O)c(C(=O)Nc3ccc(S(=O)(=O)Nc4nccs4)cc3)n2)cc1	0.0	0.4	-15.2	1.4	39.9*	2.4
CNc1ncc(C(=O)c2ccc(Cl)c(Cl)c2)s1	13.0	-0.4	-3.3	1.5	34.1*	-0.9
CC(C)(OC1OC(CO)C(O)C(O)C1O)[C@H]1Oc2ccc3ccc(=O)oc3c2[C@H]1O (stereo partly specified)	-13.1	-1.5	3.4	0.5	28.1	117.3*
Oc1c(C(c2ccccc2)N2CCCCC2)ccc2ccccc12 (stereo unspecified)	.	.	.	.	3.5	0.7
CC1CCN(Cc2nnnn2CCCC(=O)N(C)C2CCOC2)CC1 (stereo unspecified)	1.4	1.3	11.8	-2.4	-0.8	-3.2
CCOC(=O)c1sc(=NC(=O)c2ccco2)n(C)c1C	-5.0	2.9	-5.7	-7.9	37.8*	1.4
Cc1cc(=O)[nH]c2c(C)c(N)ccc12	7.2	3.7	-1.4	-3.0	7.7	+
COC(=O)c1sc2nc3c(cc2c1N)COC(C)(C)C3	-0.8	2.5	0.8	-6.0	12.0	3.5
SMILES	Mtb bLac sens	Mtb UGM inh	Rv3671c protease	RecA intein inh	GDH-TPI counter	FBA Mtb inh
COc1ccc(NC(=O)c2sc3nc(-c4cccnc4)ccc3c2N)cc1OC	-5.7	6.6	-2.1	-10.4	43.5*	-1.1
COC(=O)C(=N/Nc1ccccc1C(=O)OC)/C(C)=N/O	-2.9	-0.6	1.0	1.0	44.2*	-3.9
COc1ccc2c(c1)c1ncn(CC3CCCO3)c(=O)c1n2C (stereo unspecified)	-1.4	-2.7	-2.3	-2.5	15.4	+
COc1ccc(-c2ccnc3ncnn23)cc1	-0.2	1.6	17.6	1.0	13.3	+
CCOC(=O)COc1ccc2cc(C(=O)OCC)c(=O)oc2c1	76.8	-0.3	-0.2	.	38.2*	183.8*
O=C(CN1C(=O)S/C(=C/c2cccs2)C1=O)N1CCOCC1	-6.6	-0.3	4.7	-1.7	37.3*	-0.1
Nc1ccc2nc(-c3ccccc3)sc2c1	80.8	-4.6	1.3	-1.3	26.1	+
CCCN(CCC)CCCNC(=S)Nc1ccc2nc(N3CCN(C)CC3)cc(C)c2c1	4.2	-0.7	6.0	-3.5	32.5*	14.3
COc1cc(C(=O)NCCCNc2nc3c(C)cc(C)cc3cc2C#N)cc(OC)c1OC	9.4	3.5	-3.2	-12.3	-3.8	15.3
CN(C)c1ccc(C(=O)c2ccccc2)cc1	-2.2	2.3	-3.8	4.5	31.1*	-3.7
COc1ccc(Cc2nnc(N/N=C/c3ccc(N(C)C)cc3)[nH]c2=O)cc1OC	-2.3	-0.6	5.1	-0.9	77.9*	-2.3
NC(c1csc(Nc2ccc(C(F)(F)F)cn2)n1)C1CCCCC1 (stereo unspecified)	.	.	.	.	-8.0	-2.7
CCC1=NN2C(=N)/C(=C\c3cccn3-c3c(C)cccc3C)C(=O)N=C2S1	3.4	-0.8	-8.2	0.2	43.9*	4.9
CCCCNC(=O)c1c(N)n(CCCOC)c2nc3ccccc3nc12	78.0	-0.9	-82.5	-159.7	-0.6	115.2*
O=C(CN1CCN(Cc2ccccc2)CC1)Nc1ccc(Br)cc1	7.2	-2.4	-10.1	-1.1	7.1	2.6
NC(c1ccccc1)c1csc(Nc2ccc(C(F)(F)F)cn2)n1 (stereo unspecified)	.	.	.	.	-1.8	-0.9
CC1Sc2ccc(S(=O)(=O)CCC(=O)NCc3ccc(Cl)cc3)cc2NC1=O (stereo unspecified)	3.9	2.1	-1.5	0.5	7.4	1.9
COc1ccc(F)cc1-c1cc(C(=O)NCc2cccc(Cl)c2)[nH]n1	.	.	.	.	-4.4	-0.6
N#Cc1nc(COc2ccccc2)oc1NCCN1CCOCC1	-14.9	-1.6	7.6	-1.9	-4.5	3.2
Cc1ccc(NC2=C(Cl)C(=O)OC2OC(=O)c2ccc(C)cc2)cc1 (stereo unspecified)	57.6	-0.3	-0.1	15.7	4.2	1.1
O=C1N/C(=N\N=C\c2ccc3ncccc3c2)SC1Cc1ccc(SC(F)F)cc1 (stereo unspecified)	75.7	-3.2	-5.5	-2.2	6.8	-3.1
CC1(C)OC(c2ccccc2)=C/C(=C\C=N\NC(=O)c2ccncc2)O1	98.9	-0.4	17.4	-46.1	33.2*	-1.8
Cc1ccsc1/C=N/NC(=O)c1nnn(-c2nonc2N)c1C	-6.7	3.5	-12.9	.	31.3*	0.8
COc1cc(C(=O)NCC2CCCO2)cc(OC)c1OC (stereo unspecified)	-3.9	0.4	0.7	3.7	0.0	2.5
COc1cc2c(c3oc(=O)cc(CC(=O)O)c13)CCC(C)(C)O2	2.3	-2.7	1.7	0.5	9.3	199.4*
Cc1c(C)c2cc(Cl)c(O)c(CN3CCCCC3)c2oc1=O	2.2	-1.4	-4.2	-29.9	.	.
